# CHX counter: affects cycloheximide protein synthesis inhibition readout, counter-screen; cell reporter, cycloheximide protein synthesis inhibition counterscreen; max response, %; actives 12% (n = 300,000); in the data active = max response mostly above about 13%, no sharp cut-off; inactive = mostly below about 14%; also: read at 38.3 µM for the half of the compounds with a filed dose
# Shiga toxin inh: inhibitors of Shiga toxin in Vero cells; Vero cells, Shiga toxin protein synthesis inhibition reporter; actives 9.2% (n = 290,000); inhibition, % at 38.7 µM; in the data active = inhibition mostly above about 28%, no sharp cut-off; inactive = mostly below about 43%
# SARS PLP yeast: inhibitors of SARS-CoV papain-like protease in yeast. S. cerevisiae expressing SARS-CoV PLpro, growth rescue. Potency, µM (top dose mostly 32.9 µM), hits mostly activators. actives 0.19% (n = 330,000). AID 485353; also: nearly all actives have a fitted effect of over 55% in size
# Pf growth 48h: P. falciparum growth inhibition at 48 hours (one generation). Potency, µM (highest dose often 28.7 µM), hits mostly inhibitors. AID 504832. actives 5.9% (n = 310,000). P. falciparum luciferase growth in erythrocytes, 48 h; active = well fitted inhibition curve with a large enough effect; inconclusive = small, poorly fitted or top-dose-only effect, or another doubt; inactive = no such curve, though single readings can be large or run the other way
#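 A one-generation exposure of luciferase-tagged malaria parasites in RPMI 1640/Albumax erythrocyte culture, 37 C and 5% CO2. Inhibition is inferred from decreased luminescence after adding detection reagent.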
# NS1 inh: influenza NS1 inhibition. Potency, µM (series often up to 46.1 µM). actives 0.4% (n = 270,000). AID 2326; also: actives are rising curves; nearly all actives have a fitted effect of over 50% in size
#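 A cell-based growth assay was used: compounds that relieve NS1-induced slow growth of budding yeast raise OD600. Assay medium was yeast nitrogen base with ammonium sulphate and -URA supplement, pH 6.0, with 2% galactose.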
# Pf growth 96h: inhibits malaria parasite growth, 96 h; Potency, µM (top dose mostly 28.7 µM), most hits filed as inhibitors; P. falciparum luciferase reporter growth, 96 h; AID 504834; actives 6.9% (n = 320,000); active = well fitted inhibition curve with a large enough effect; inconclusive = small, poorly fitted or top-dose-only effect, or another doubt; inactive = no such curve, though single readings can be large or run the other way
#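 Readout is luminescence from an integrated firefly luciferase in P. falciparum. Red cells, 2% hematocrit and 0.05% parasitemia final, were cultured with compound through two parasite generations (96 hours) at 37 C, 5% CO2.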
# Numbers stand for hits; - = inactive; ? = inconclusive; . = not tested or not shown; + = active, no number; [ ] = another dose, or the depositor's remark. In the library only some 21% were active in any assay of this set; here they are far more common. Unless noted, calls follow the shape of the full dose curve.
SMILES,CHX counter,Shiga toxin inh,SARS PLP yeast,Pf growth 48h,NS1 inh,Pf growth 96h
O=C(c1cc(-c2ccc(Br)cc2)n[nH]1)N1CCN(C(=O)c2ccccc2Br)CC1,-,-,-,9.3µM,-,-
CCC(C)(C)C1CCc2[nH]nc(C(=O)NN)c2C1 (configuration not stated),38,53,-,?,-,?
Cc1ccc(NC(=O)COC(=O)c2ccc([N+](=O)[O-])o2)cc1S(=O)(=O)N1CCCCCC1,28,59,-,-,.,?
CC1=NN(C(N)=S)C(=O)C1N=Nc1ccc([N+](=O)[O-])cc1 (configuration not stated),53,39,-,.,-,-
CCCCNc1nnc(SCC(=O)c2c(N)n(CCC)c(=O)[nH]c2=O)s1,.,.,-,11.7µM,.,9.28µM
CC(OC(=O)C1CC1C)C(=O)Nc1ccc(Cl)cn1 (configuration not stated),.,.,-,?,.,-
CCC(C)(C)NC(=O)C(c1ccc(OC)cc1)N(Cc1ccc(OC)cc1)C(=O)CCC(=O)Nc1cc(C)on1 (configuration not stated),-,-,-,?,-,-
COCCC(=O)N1CCC(Oc2ccc(C(=O)N3CCCC(OC)C3)cc2)CC1 (configuration not stated),-,-,-,-,-,-
CCc1ccc(N2C(=O)CC(=O)NC2=O)cc1,-,-,-,-,-,-
COc1ccccc1C(=O)NCCC(=O)N1CCN(S(=O)(=O)c2cccc(Cl)c2)CC1,.,.,-,?,.,?
CN1CCN(c2nc3c(c(=O)[nH]c(=O)n3C)n2CCCSc2ncccn2)CC1,-,-,-,-,-,13µM
O=C(NC1CCCCC1)NC1CC2CCC(C1)N2Cc1nnnn1Cc1ccc2c(c1)OCO2 (configuration not stated),-,-,-,?,-,-
Cc1cc(C)n(CC2CC(=O)N(c3ccc(Cl)c(Cl)c3)C2=O)n1 (configuration not stated),-,-,-,-,-,-
O=C(CCl)NCc1c(Cl)cccc1-n1cccc1,-,-,-,10µM,-,12µM
O=C1c2ccccc2C(=O)C1Cc1cccc2ccccc12,20,-,-,.,-,-
CCC1=C(OC(=O)N(CC)CC)N2C(=O)OC(=NCC3CC3)[C@]2(Cc2ccccc2)[C@H]2C1=CC[C@H]1C(=O)N(CC(=O)OC)C(=O)[C@H]12,-,-,-,5.9µM,-,7.4µM
O=C(/C=C/c1cccs1)Nc1ccncc1,44,63,-,-,-,-
CCCCNc1c(-c2ccc(OC)c(SC3CCCCC3)c2)nc2cc(C)ccn12,.,.,-,9.3µM,.,?
Cc1c(NC(=O)c2ccc(C(C)(C)C)cc2)cccc1[N+](=O)[O-],27,-,-,-,-,-
CC(NS(=O)(=O)c1ccc(NC(=O)N2CCCCC2)cc1)c1ccccc1 (configuration not stated),-,-,-,-,-,?
COc1ccc(NC(=O)COc2cccc3c2CCN(C)C3=O)c(OC)c1,-,-,-,?,-,?
Cc1ccc2sc(N(CCCN(C)C)C(=O)c3ccc(S(=O)(=O)N4CCCCCC4)cc3)nc2c1C,.,.,-,?,.,?
COC(=O)c1ccc2[nH]c(C)cc(=O)c2c1,-,-,-,-,-,-
C/C(CC(=O)Nc1ccc(F)cc1)=N\NC(=O)c1ccccn1,-,-,-,-,.,-
CCOc1ccc(C(=O)NNC(=O)CCNC(=O)c2ccco2)cc1OC,.,.,-,-,.,-
SMILES,CHX counter,Shiga toxin inh,SARS PLP yeast,Pf growth 48h,NS1 inh,Pf growth 96h
O=C(Nc1cccc2ccccc12)N1N=CCC1c1ccccc1 (configuration not stated),59,109,-,-,-,-
COc1ccc(S(=O)(=O)Nc2c(C)ccc3nsnc23)cc1OC,-,-,-,-,-,-
O=C(CS(=O)(=O)c1ccccc1)NCc1ccccc1,-,-,?,-,-,-
CCN(CC)S(=O)(=O)c1ccc(C(C)NCC(=O)Nc2ccccc2C(=O)NC2CC2)cc1 (configuration not stated),.,.,-,10.4µM,.,?
O=C1CC(C(=O)NC2CCCCC2)C(c2ccccc2)O1 (configuration not stated),-,-,-,-,-,-
FC(F)Oc1ccccc1/C=N/n1cnc2ccccc21,49.9,116.1,-,-,.,-
O=[N+]([O-])c1ccc(/C=N/N2CCN(Cc3ccccc3)CC2)cc1,-,-,-,-,-,-
Cc1ccc(OCC(O)Cn2c(=N)n(CCN3CCCCC3)c3ccccc32)cc1 (configuration not stated),-,-,-,3.7µM,-,-[5.75 µM]
CC1CCC(NC(=O)Cn2ncc3ccccc32)CC1 (configuration not stated),18,+,-,-,-,-
Cc1ccc(-c2nn(-c3ccccc3)cc2/C=N/NS(=O)(=O)c2ccccc2)cc1,36,-,-,?,-,?
Cc1ccc(-c2nc(C)sc2CC(=O)Nc2cccc(C)c2C)cc1,-,-,-,-,-,?
CCOc1ccccc1C(=O)Nc1cc(C)ccc1NC(=O)c1ccco1,-,-,-,-,-,?
Fc1ccc(Nc2nc(-c3ccncc3)cs2)cc1,39,80,-,-,-,-
COc1ccc(-c2cn[nH]c2-c2ccc(OC)cc2O)cc1,-,-,-,9.28µM,-,11.7µM
NCCCCCCCCCCNCCCN,-,-,.,.,.,.
CCOC(=O)c1sc(=S)n(-c2ccccc2Cl)c1SC,-,-,-,13.1µM,-,2.62µM
Cc1cc(NC(=O)COC(=O)CCNS(=O)(=O)c2cccc(C(F)(F)F)c2)no1,-,-,-,-,-,-
CN(C)c1ccc(CC(=O)c2nc3ccccc3s2)cc1,67,44,-,?,-,3.3µM
Cc1cc(C)nc(SCc2csc(-c3ccccc3)n2)n1,60.8,84.9,-,-,-,-
Fc1ccccc1CSc1nc2ncccc2[nH]1,44.8,63.3,-,-,-,-
CCCC(=O)Nc1c2c(nn1-c1ccc(C)cc1C)CSC2,-,-,-,-,-,-
COc1ccc(NC(=O)O/N=C/c2ccncc2)cc1,-,43,-,-,.,-
O=C(Nc1ccc(CN2CCCCC2)cc1)c1sc2ccccc2c1Cl,23,-,-,-,-,?
CCOc1cc(C2C(C(=O)c3ccco3)=C(O)C(=O)N2CC2CCCO2)ccc1O (configuration not stated),-,-,-,-,-,-
O=C(Cc1ccc(Cl)cc1Cl)Nc1cccc(S(=O)(=O)Nc2ccccc2F)c1,-,-,-,-,-,-
COc1ccc(-c2cc(-c3c(O)c(OC)c4occc4c3OC)[nH]n2)cc1OC,22.7,-,-,?,-,-[5.75 µM]
